From publication PMC5540273 (PLoS ONE, 2017) come the findings set out here.

The structures appear in SMILES notation.
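Further: KINOMEscan kinase panel screen.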

The assay has as its system EPHA7. As to conditions: concentration: 1 μM, replicates: in singlicate; n = 1.
Turning to `Nc1ncc(-c2ccc3nccc(-c4ccncc4)c3c2)cc1S(=O)(=O)N1CCCCC1` [GSK1693850], the “%Inh” value was 3%.
Take `COc1cccc(CC(=O)N2CCc3cc(-c4cn(C)c5ncnc(N)c45)ccc32)c1` [GSK2608899]: the “%Inh” value is given as 10%.
In the case of `CC(C)NCC(Cc1ccccc1)NC(=O)c1cc(Br)c(-c2ccnc3[nH]ccc23)s1.Cl.Cl` (stereo not shown) [GSK1383281], the “%Inh” value is recorded as 0%.
The result for `Nc1ncc(-c2cn[nH]c2)c2scc(-c3ccc4c(c3)CCN4C(=O)Cc3ccccc3)c12` [GSK2593067] reads 0%.
On to `Cc1cccc(Nc2nc(NCCN)ncc2C(N)=O)c1` [GSK1292139], for which the “%Inh” value stood at 52%.
The result for `CC(C)c1nc(-c2cccc(NS(=O)(=O)c3c(F)cccc3F)c2)c(-c2ccnc(Nc3ccc(N4CCOCC4)nc3)n2)s1.Cl` [GSK1723980] reads 0%.
In the case of `Cc1ccc(-c2ccc3occ(-c4ccc(S(C)=O)cc4)c3c2)nn1` (stereo not shown), the “%Inh” value came out at 0%.
As to `COc1ccc(C2=C(Nc3cccc(O)c3)C(=O)NC2=O)cc1` [SB-390766], the “%Inh” value is 4%.
The result for `COc1ccc(NC(=O)c2ccoc2)cc1-c1ccc(C(=O)NCC2CC2)cc1` [GW810437] reads 0%; that for `Cc1nn2c(=O)cc(N3CCO[C@H](C)C3)nc2n1Cc1cccc(Cl)c1Cl` [GSK2373693], 0%; that for `Cl.O=C(Nc1ccc(Oc2ccc3[nH]c(NC(=O)c4ccco4)nc3c2)cc1)Nc1cc(C(F)(F)F)ccc1F` [GW683134], 86%.
For `O=C(O)C(F)(F)F.O=c1[nH]ccc2nc(N[C@@H]3CCNC3)nc(Nc3ccc4c(c3)S(=O)(=O)CC4)c12` [GSK2181306], the “%Inh” value stood at 27%.
The result for `O=C(Nc1n[nH]c2cc(-c3cccs3)ccc12)C1CC1` [SB-731284] reads 0%; that for `CNc1nccc(-c2ccc3c(N)n[nH]c3c2)n1` [GSK2206003], 9%.
As to `COc1cccc(NC(=O)NCCNc2ccnc(Nc3ccc(F)cc3)n2)c1` [GSK1379879], the “%Inh” value was determined as 0%.
For the compound `CN(c1ccc2c(c1)nc(NCc1ccccc1)n2C)c1ccnc(Nc2ccc(CS(C)(=O)=O)cc2)n1.Cl` [GW811603], the “%Inh” value is 20%.
Take `Cc1ccc(O)cc1Nc1ccnc2cc(-c3ccc(CN4CCCCC4)o3)ccc12` [GW557777]: the “%Inh” value amounted to 0%.
`Cc1cccc(Nc2nc(N[C@H]3CCCC[C@H]3N)ncc2C(N)=O)c1.Cl` [GSK986310]: the “%Inh” value is listed as 21%.
As to `c1ccc(Oc2ccc(Nc3ccnc4cc(-c5ccc(CN6CCCCC6)o5)ccc34)cc2)nc1` [GW567143], the “%Inh” value was determined as 0%.
`CC(C)c1nc(-c2ccc(F)c(NS(=O)(=O)c3c(F)cccc3F)c2)c(-c2ccnc(Nc3ccc(N4CCOCC4)nc3)n2)s1` [GSK1804250]: the “%Inh” value amounted to 12%.
The result for `CCNc1nccc(-c2c(-c3ccc(F)cc3)ncn2C2CCN(C)CC2)n1` reads 0%; that for `Fc1cc(Cl)ccc1Nc1ccnc2cc(-c3ccc(CN4CCSCC4)o3)ccc12` [GW560106], 0%.
For the compound `NCCC(NC(=O)c1cc(Br)c(-c2ccnc3[nH]ccc23)s1)c1ccccc1.O=C(O)C(F)(F)F.O=C(O)C(F)(F)F` (stereo not shown) [GSK1307810], the “%Inh” value is given as 3%.
On to `Cc1ccc(NC(=O)c2ccc(Cl)c(Cl)c2)cc1-c1ccc(C(=O)Nc2ccncc2)cc1` [GSK1398460], for which the “%Inh” value is given as 9%.
Consider `O=C(O)C(F)(F)F.O=c1[nH]ccc2nc(N[C@@H]3CCNC3)nc(Nc3cc(Cl)cc(Cl)c3)c12` [GSK2188764], for which the “%Inh” value came to 1%.
The result for `Nc1ncnc2scc(-c3ccc(NC(=O)Cc4cc(F)ccc4F)cc3)c12.O=C(O)C(F)(F)F` [SB-731254-M] reads 4%; that for `Cc1ccc(NC(=O)c2ccnc(N3CCCCC3)c2)cc1-c1ccc(C(=O)NCC2CC2)cc1` [GW775610], 0%; that for `Fc1cc(Cl)ccc1Nc1ccnc2cc(-c3ccc(CN4CCOCC4)o3)ccc12` [GW560109], 59%.
`CS(=O)(=O)c1cccc(CNc2nc(Nc3ccc4c(c3)CCC(=O)N4)ncc2C(F)(F)F)c1`: the “%Inh” value is 0%.
In the case of `Cc1cc(-c2c(-c3ccc(F)cc3)ncn2CCCN2CCOCC2)nc(N)n1` [SB-222517], the “%Inh” value is reported as 0%.
For the compound `CN1CCN(Cc2ccc(NC(=O)Nc3ccc(N(C)c4ccnc(Nc5ccc(CS(C)(=O)=O)cc5)n4)cc3)cc2)CC1.Cl` [GW827654], the “%Inh” value is on record as 10%.
For `COc1cccc(C2=C(Nc3cccc(O)c3)C(=O)NC2=O)c1` [SB-390771], the “%Inh” value was 10%.
In the case of `O=C(Nc1n[nH]c2nc(-c3cccc(O)c3)ccc12)C1CC1` [SB-711805], the “%Inh” value was 11%.
As to `CN(c1ccc(NC(=O)Nc2cccc(Cl)c2)cc1)c1ccnc(N)n1.Cl` [GW830707], the “%Inh” value came to 40%.
Consider `CC(=O)Nc1cn2nc(Oc3cccc(NC(=O)c4cccc(C(F)(F)F)c4)c3)ccc2n1`, for which the “%Inh” value came to 7%.
The result for `COc1ccc(C)c(Nc2ccnc(Nc3ccc(-c4cnc[nH]4)cc3)n2)c1.Cl` [GW784041] reads 6%; that for `Cl.Cl.NC(CNC(=O)c1cc(Br)c(-c2ccnc3[nH]ccc23)s1)c1ccccc1` (stereo not shown) [GSK1322949], 10%.
